# Imprint erasure – genomic imprint erasure induction; mouse ES Peg3-LacZ reporter, beta-gal luminescence, 40 h; Potency, µM (top dose mostly 60.7 µM), inactives show at the highest dose activity change, positive = activation, hits mostly activators; 110,000 compounds, 0.02% hits; AID 1948; active = well fitted activation curve with a large enough effect
#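 Readout: BetaGlo luminescence (5 min, room temp) for LacZ from the normally silent maternal Peg3 allele in female Peg3LacZ-Neo ES cells. Cells 300/well, 40 h, 37C, 5% CO2. Data normalized per plate to negative controls.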
# * hit, by the source's call; [ ] = dose if it differs, or a comment. Only a selection was taken, and hits are over-represented in it overall. Potency is the fitted concentration of half-maximal effect.
SMILES,Imprint erasure
CCCCNc1c(CN)cnc2cc(Cl)ccc12,-11%[10.9 µM]
CCOc1ccc(-n2c(COc3ccccc3)nnc2SCC(N)=O)cc1,-3%
CS[C@]12C(=O)C[C@]3(C)[C@@H](CC[C@@]3(O)C(=O)CO)[C@@H]1CCC1=CC(=O)CC[C@]12C,-6%[10.9 µM]
O=S(=O)(O)C(c1ccccc1)[C@@H](O)c1ccccc1 (stereo not given in full),-16%[10.9 µM]
Nn1c(COc2ccccc2)nnc1SC(F)F,4µM*
COc1ccc(C(C)=O)cc1COC(=O)c1cnc(C)cn1,16µM*
C#C[C@]1(O)CCC2C3CCC4=Cc5oncc5C[C@@]4(C)C3CC[C@@]21C (stereo not given in full),-20%
O=[N+]([O-])c1cc([N+](=O)[O-])c2ccc(S(=O)(=O)O)cc2c1O,-3%
CN(C)CCN(Cc1ccccc1)S(=O)(=O)c1cccc2cccnc12,-8%
CC(C)(C)OC(=O)[C@H](C1N[C@@H](C(=O)O)C(C)(C)S1)N1C(=O)c2ccccc2C1=O (stereo not given in full),-6%[10.9 µM]
CC(=O)NC(Cc1ccccc1)C(=O)N1CCN(C(=O)c2ccco2)CC1 (stereo not given),-11%
COc1c(O)cc2c(c1O)C1OC(CO)C(O)[C@H](O)[C@H]1OC2=O (stereo not given in full),7.9µM*
Cc1nc(NCCO)c2nc(-c3ccccc3)n(CCCN(C)C)c2n1,0%
CCOC(=O)C1=C(C)NC(C)=C(C(=O)OC)[C@@H]1c1cccc(Cl)c1Cl,8%[16.8 µM]
COC(=O)CC[C@@H](C)C1CC[C@H]2[C@H]3CC[C@H]4C[C@@H]5CCC4(C)[C@@]3(O5)[C@@H](Br)[C@@H](Br)[C@@]12C (stereo not given in full),-10%[10.9 µM]
CC[C@@H]1C(c2cccc(C)c2)=NN(c2ccc(Br)cc2)[C@H]1C(=O)N1CCOC1=O,-16%
c1ccc2c(NC3CC3)nc(-c3ccoc3)nc2c1,-12%
O=[N+]([O-])c1ccc2c(N=Nc3ccc4ccccc4c3O)c(O)cc(S(=O)(=O)O)c2c1,8%[10.9 µM]
C[C@H](C(=O)c1ccccc1)C(c1ccccc1)N1CCOCC1 (stereo not given in full),-13%[10.9 µM]
O=S1(=O)N[C@H]2CC[C@@H]3NS(=O)(=O)N[C@H]4CC[C@H](N1)N4S(=O)(=O)N23,6%[10.9 µM]
Cc1ccc2nc(-c3ccc(N)cc3)sc2c1S(=O)(=O)O,-89%
Nc1ncnc2c1ncn2[C@H]1O[C@@H](C(=O)O)[C@@H](O)[C@H]1O,-10%[10.9 µM]
c1ccc(Nc2nc(-c3ccoc3)nc3ccccc23)cc1,4µM*
CN1CCC[C@@H]1c1cccnc1.O=C(O)c1ccccc1O.O=C([OH2+])c1ccccc1O.O=C([OH2+])c1ccccc1O.O=C([OH2+])c1ccccc1O.[Cu],-10%[10.9 µM]
CCN(CC)c1ccc(C(=O)NCc2ccc3c(c2)CCN3C(=O)c2ccc(F)cc2)cc1,-14%[10.9 µM]
SMILES,Imprint erasure
C[N+](C)(C)C(C1=CCCC1=O)c1ccccc1 (stereo not given),-12%[10.9 µM]
O=C(Nc1ccc(Br)cc1)c1cccc(C(=O)Nc2ccc(Br)cc2)c1,-8%[10.9 µM]
C=C(C)Cn1c(SCC#N)nc2ccccc2c1=O,1µM*
O=C1C[C@H]2OCC=C3CN4CC[C@@]5(C(=O)O)[C@H](N1)C2[C@H]3C[C@H]45 (stereo not given in full),-2%[10.9 µM]
CN(Cc1cccc2ccccc12)Cc1cccc2ccccc12,-15%[10.9 µM]
O=C1C=CC(=O)C2=C1C1c3ccccc3C2c2ccccc21,-73%
CN1[C@@H]2CC[C@@H]1CC(OC(=O)[C@H](CO)c1ccccc1)C2 (stereo not given in full),9%
O[C@@H](c1cc([C@@]23C[C@H]4CC[C@@H]2C[C@H](C4)C3)nc2c(Cl)cc(Cl)cc12)C1CCCCN1 (stereo not given in full),-6%[10.9 µM]
COc1ccc(CCNC(=O)CCc2cn(Cc3ccc(C)cc3)c3ccccc23)c(OC)c1OC,-17%[10.9 µM]
C=CC1=C(C(=O)O)N2C(=O)[C@@H](NC(=O)C(N=O)c3csc(N)n3)[C@H]2SC1 (stereo not given in full),-2%
COc1cccc(C(=O)NCC(c2ccc(N(C)C)cc2)N2CCc3ccccc32)c1 (stereo not given),-15%[10.9 µM]
C=C[C@@H]1CN2CC[C@@H]1C[C@H]2[C@H](O)c1ccnc2ccc(OC)cc12,-10%
O=C(c1ccco1)N1CCN(C(=O)C(Cc2ccccc2)NS(=O)(=O)c2cccs2)CC1 (stereo not given),3.2µM*
C[C@@]12C[C@H](O)C3[C@H](CCC4=CC(=O)CC[C@]43C)[C@H]1CC[C@@H]2c1csc(N)n1 (stereo not given in full),-25%[10.9 µM]
Cc1cc(C)cc(N(CC(=O)O)S(=O)(=O)c2cccnc2)c1,-4%
c1ccc(C(c2cccc3c2ccc2ccccc23)[C@H](c2ccccc2)c2cccc3c2ccc2ccccc23)cc1 (stereo not given in full),-4%[10.9 µM]
Oc1cc(CN2COc3ccccc32)c(O)cc1CNC1CCCCC1,-2%[10.9 µM]
CC(C)CNC(=O)O,27%[10.9 µM]
Cc1nc2cnc(N3CCN(C)CC3)nc2n(C2CC2)c1=O,3%
O=C1c2ccccc2C(O)(O)[C@@]1(O)[C@]1(O)C(=O)c2ccccc2C1(O)O,-4%[10.9 µM]
CCN(CCCn1c(SCC#N)nc2ccccc2c1=O)c1ccccc1,-25%
CC(=O)[C@]1(O)Cc2c(O)c3c(c(O)c2[C@@H](O[C@H]2C[C@H](N)[C@H](O)[C@H](C)O2)C1)C(=O)c1c(O)cccc1C3=O,-48%
c1ccc2c(NC3CCNCC3)nc(-c3ccoc3)nc2c1,26%
O=c1[nH]c(SCc2c(Cl)c(Cl)c(Cl)c(Cl)c2Cl)nc(=S)[nH]1,-8%[10.9 µM]
COc1ccc(C(C)=O)cc1COC(=O)c1ccc(OCc2c(C)noc2C)cc1,-1%
SMILES,Imprint erasure
C=C(C)Cn1c(SCC)nc2ccccc2c1=O,2%
O=C(c1ccco1)N1CCN(S(=O)(=O)c2cccs2)CC1,-2%
O=S(=O)(NCc1ccccn1)c1cccc2cccnc12,6%
O=C1c2cccc(O)c2C(=O)c2c(O[C@@H]3O[C@H](CO)[C@@H](O)[C@H](O)[C@@H]3O)cccc21,-2%[10.9 µM]
Cc1cc(=O)c2c(O)c3c(O)cc(O)c4c5c(O)cc(O)c6c(O)c7c(=O)cc(C)c8c1c2c(c34)c(c65)c78,-25%
C=C[C@@H]1CN2CC[C@@H]1C[C@@H]2[C@H](O)c1ccnc2ccc(OC)cc12,-18%
C/C(N=NC(=[SH+])SCc1ccccc1)=C1\C=CC=CN1.[Cl][Cu],-51%[10.9 µM]
O=C(O)Cn1c(=O)oc2cc(S(=O)(=O)N3CCOCC3)ccc21,-4%
C=C[C@H]1CN2CC[C@@H]1C[C@H]2[C@@H](O)c1ccnc2ccc(OC)cc12,-19%[16.8 µM]
Cc1ccc(C(=O)N2c3nc(-c4ccco4)nn3C3(CCCCC3)[C@@H]3CCCC[C@@H]32)cc1,-15%[10.9 µM]
Nn1c(COc2ccccc2)nnc1SCc1cc(=O)[nH]c2ccccc12,6%
O=C(CSc1ccc(-c2cccs2)nn1)Nc1cccc(F)c1,-14%[10.9 µM]
O[C@@H](c1cc(-c2ccc(Cl)cc2)nc2ccccc12)C1CCCCN1 (stereo not given in full),-5%[10.9 µM]
CN1CCN(c2ccc3nc(-c4ccc5nc(-c6ccc(O)cc6)[nH]c5c4)[nH]c3c2)CC1,-1%[10.9 µM]
COc1ccc(C(C)=O)cc1COC(=O)c1c(C)noc1C,-13%
O[C@@H](c1cc(-c2ccccc2)nc2c1ccc1ccccc12)C1CCCCN1 (stereo not given in full),-7%[10.9 µM]
CSc1ncnc2nc[nH]c12,-33%
N#C[C@@H](N=Nc1ccccc1C(=O)O)C(N)=O,-14%[10.9 µM]
CN(C(=O)c1ccccc1C(=O)O)C1CC(C)(C)NC(C)(C)C1,2%
C[C@]12C[C@H](O)C3[C@@H](CCC4=CC(=O)CC[C@@]43C)[C@@H]1CC[C@@H]2C(=O)CO (stereo not given in full),-18%

# Bioassay records from PubChem BioAssay.
